Reference: the supplement of paper PMC11417369
± gives the standard deviation of the averaged measurements. The full ranking holds about 25,000 sequences; the median of “ln(normalized median fluorescence intensity)” is about 8.6, and the highest 2% start at about 10. The sample holds the highest values, similar sequences and a random draw of the others, so the mix is not that of the screen.

test system: PfAP2-EXP AP2 domain (GST-tagged); assay: gcPBM binding intensity (ln(normalized median fluorescence intensity)); higher = stronger DNA binding
In short: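 After 1 h on an Agilent 4 × 180k array of primer-extended double-stranded 36-bp intergenic genomic probes and negative controls, bound GST-tagged P. falciparum DNA-binding domains were detected with Alexa488 anti-GST antibody and scanned at 488 nm. The domains had been expressed in E. coli, and binding took place in 1× PBS with 1% milk, 0.2 mg/ml BSA, 0.5% salmon testes DNA and 0.03% Triton X-100. Binding intensity is the highest Masliner-normalised natural-log median intensity across replicate spots of either probe orientation.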

Row | Sequence | gcPBM binding intensity (ln)
1 | TATATATATATATGTACACACACACCGATAAATAAA [CACACA_site8041] | 10.21 ± 0.085
2 | AACATATAAATAAACTGTACATATATATATATATAT [XGTACX_site1056] | 10.1 ± 0.39
3 | ATATATTTTATATGTGTGCACTATATATATATATAT | 10.3 ± 0.18
4 | TTGTAATTCATTCAAATATAAAATAAATAAATATGA [CACACA_negctrl_site349] | 8.28 ± 0.34
5 | AATAATAAAAAAAGTGCACACACATAATATATATAT [CACACA_site9100] | 9.47 ± 0.099
6 | TTAATCCTTTTTAAAAGTACACATATATATATATAT [XGTACX_site962] | 10.2 ± 0.38
7 | TATAAATATAAATACACACACACACGCCAAAGCGTA [CACACA_site6181] | 8.49 ± 0.36
8 | ATATATATATATAAATGTACAGATATATTTTTTATT [XGTACX_site5445] | 10.21 ± 0.078
9 | AAAAGGATTTTTTATACACACACTAACTAATGTATA [CACACA_site2356] | 8.23 ± 0.43
10 | AGGATACACGGACACACACACATATATATATATATA [CACACA_site4654] | 10.2 ± 0.28
11 | TTTTATTTATTTTATTGTACATATATAAAACTATGA [XGTACX_site3476] | 8.57 ± 0.42
12 | AAAAATAAAAGGTGTGCACACAAAAATATATATATA [CACACA_site8507] | 9.74
13 | TATATATATAAACACACACACATATATATATATATA [CACACA_site4584] | 10.1 ± 0.35
14 | CTTAATATTCTTTAAAGTACACAAAATAAGAATATA [XGTACX_site5489] | 8.87 ± 0.59
15 | AATAATTTTTTAAACACACACACATATATATATATA [CACACA_site95] | 10.1 ± 0.3
16 | AAAAAAAAAAAAAATTCACACACATATAAAAAATTA [CACACA_site8140] | 8.31 ± 0.47
17 | TATGTAACAAAAAAAAGTACACATATATATAGTGTA [XGTACX_site7772] | 8.52 ± 0.39
18 | TAGTAATATGTATCCATACACACATACATTTTATTT [CACACA_site873] | 8.52 ± 0.41
19 | TATATATATAGACACACACACACATATATATATATA [CACACA_site9366] | 10.1 ± 0.42

Row | Sequence | gcPBM binding intensity (ln)
20 | CCCACTAAAAAACACACACACACACCCATATATATA [CACACA_site6140] | 8.98 ± 0.31
21 | ATAAAAAAAGATGAACGTACATATATTTTAAAAATC [XGTACX_site5950] | 8.7 ± 0.45
22 | TCACATACATTACTTACACACCATATTAAGATATAC [CACACA_site4415] | 8.68 ± 0.43
23 | TTTTTTTAATTAGTTTGTACATATTGTTATAATATA [XGTACX_site6294] | 8.56 ± 0.4
24 | AAAAAAAAAAAAAAGACACACATATATATATATATA [CACACA_site633] | 10 ± 0.31
25 | ATATAAATAAAGAAATATATATATATATATATATAT [GTGCAC_negctrl_site668] | 10.2 ± 0.88
26 | AAAAAAAAAAAACATACACACATACATACATATATA [CACACA_site8222] | 8.48 ± 0.4
27 | CCTAATTTTATTAGGGTGCATTTTTAGTTAAATATA | 8.48 ± 0.27
28 | ATATATATATATATAGTGCATAAAATAAGTTTCTAA | 10.2 ± 0.28
29 | ATTTTTTTCTTAGGAGTGCACTTATATTTATTTTAT | 9.12 ± 0.11
30 | ATATTAGATTAATTTACACACAGAAAATGAGATTTT [CACACA_site541] | 8.21 ± 0.36
31 | ATTTCCTTGAATGTTGCATGCTGTATTTTAATTAAA [TGCATGCA_site280] | 9.88 ± 0.43
32 | AAAAAAAAAACACACACATGCACATCATATTATATA [TGCATGCA_site133] | 8.72 ± 0.54
33 | TTTTTTTTTTTTTATTGTACATACTTTTAAATATAT [XGTACX_site4303] | 8.55 ± 0.59
34 | AATAAATATAAATACACACCCATATATATATATATA [CACACA_site5436] | 10.2 ± 0.35
35 | ATAATATCATAATATTGTACATATTTTATTTTAAAT [XGTACX_site1115] | 8.36 ± 0.29
36 | ATATATAATTAATTTTGTACACATAAAAAAAAAAAT [XGTACX_site6647] | 8.59 ± 0.42
37 | AAATTGTGTTCATCAGCACACACAACATCATGTAAT [CACACA_site8556] | 8.51 ± 0.41
38 | TCATAACAACTTTGTGTGCACATAAAACATGTATAT | 8.94 ± 0.3

Row | Sequence | gcPBM binding intensity (ln)
39 | TTAAAAATAATATTATGTACTAAGAATAAATATATA [XGTACX_site3100] | 8.34 ± 0.43
40 | TGAATACTTATGTTCGCACACATGCAAATTAAAAAA [CACACA_site4048] | 8.62 ± 0.22
41 | CATTTTAAAGAAAATACACACAAAAATAGATATATA [CACACA_site6773] | 8.66 ± 0.38
42 | TACTATTTAAAATATGAACACACATTATTTGTTTTA [CACACA_site8870] | 8.13 ± 0.3
43 | AAATATAAAAAAAAAAGTACTTTGTTACTTTTCTAT [XGTACX_site6034] | 8.04 ± 0.36
44 | GTTTATATTAAACAAACACACACATATATATATATA [CACACA_site8749] | 10.2 ± 0.26
45 | AACGAAATCATCAAGTGTACTAGTTTATTATTAATA [XGTACX_site6161] | 8.38 ± 0.42
46 | TACATACAGAAACACACACACACATATATATATATA [CACACA_site2919] | 10 ± 0.28
47 | TATAATTATTTTTTCACACATATGTATTTATATATA [CACACA_site4205] | 8.88 ± 0.43
48 | TATAAACATAAATATACACACAAACATATATGTATT [CACACA_site8324] | 8.51 ± 0.42
49 | TAATATTGACTATATACACACATATATATATATATA [CACACA_site575] | 10.2 ± 0.28
50 | TATATATATATATATATACACACTATATAATTCAAA [CACACA_site1023] | 10.2 ± 0.44
51 | CAAAATATTTAAAAAAGTACTTAAAATAAATTCAAA [XGTACX_site6866] | 8.48 ± 0.38
52 | TGCATTTATATCTTCACACATATATATATATATATA [CACACA_site4516] | 10.2 ± 0.42
53 | CATTTAAAATTTGTTTGTACATATATATATATATAT [XGTACX_site6729] | 10.2 ± 0.26
54 | TATATATATATATATACACACATATATATATTTTTC [CACACA_site3983] | 10.2 ± 0.26
55 | TTTTATACATAAATGTGTACGTATATATAATGAATT [XGTACX_site2762] | 8.59 ± 0.32
56 | AACTTACTTGGACATACACACATATAGATTTATATA [CACACA_site7412] | 8.84 ± 0.3
57 | TATATATCGCATAAAACACACAAAAAAAAAATTAAA [CACACA_site7767] | 8.35 ± 0.59
